The text below walks through data of PubChem BioAssay (NCATS).

Assay [1] in a line: qHTS Assay for Lipid Storage Modulators (AID 1519; calls by dose curve). To be noted: Drosophila S3 cells, BODIPY lipid droplet/cell ratio, laser cytometry, cells loaded with oleic acid. The gist of the method:
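Cells seeded at 5,000 per well were treated with compounds over a concentration series and loaded with oleic acid (400 uM, as added). Lipid droplet fluorescence (488 nm excitation, 500-530 nm channel) was read by laser-scanning cytometry and normalized to 20 uM Triacsin C.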

The target of assay [2] is DNA repair nuclease/redox regulator APEX1 (Homo sapiens) (UniProt P27695). Kind of assay: qHTS Validation Assay for Inhibitors of the Human Apurinic/apyrimidinic Endonuclease 1 (APE1) (AID 1705;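 further: TAMRA fluorescence gain over two minutes as APE1 cuts a quenched THF abasic duplex; on the % scale 0 is the no-effect control and ±100 the full control effect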). To be noted: purified APE1 endonuclease activity, fluorescence, titration; series mostly up to 57.1 µM. The method, boiled down: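 Substrate: 50 nM final fluorophore/quencher THF-abasic duplex. Enzyme preincubated with compounds 15 min, RT. Progress derived from fluorescence difference, third minus first kinetic read.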
DNA repair nuclease/redox regulator APEX1 (Homo sapiens), sequence (P27695 whole entry, looked up): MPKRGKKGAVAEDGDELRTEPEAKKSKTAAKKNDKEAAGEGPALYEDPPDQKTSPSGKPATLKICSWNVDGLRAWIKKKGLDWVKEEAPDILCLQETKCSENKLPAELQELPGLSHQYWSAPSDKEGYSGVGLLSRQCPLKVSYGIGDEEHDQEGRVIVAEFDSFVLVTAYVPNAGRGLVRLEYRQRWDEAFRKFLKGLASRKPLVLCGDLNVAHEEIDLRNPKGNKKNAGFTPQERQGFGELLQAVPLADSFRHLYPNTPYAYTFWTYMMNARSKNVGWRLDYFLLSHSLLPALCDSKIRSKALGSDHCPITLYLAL
(In general: In qHTS, concentration-response curves come from the screen itself.)

The nature of assay [3]: Counterscreen for APE1 Inhibitors: Fluorescent Dye Displacement Validation Assay (AID 1707).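 Further: plate controls were ThO with dsDNA and no compound for no effect and ThO without dsDNA for full effect.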 To be noted: fluorescent dye displacement from DNA; series mostly up to 57.1 µM. The gist of the method:
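Endpoint fluorescence read at 480 nm excitation / 540 nm emission; DNA-binding compounds lower signal by displacing 250 nM Thiazole Orange from 50 nM dsDNA containing a tetrahydrofuran abasic site, Tris-HCl pH7.5 buffer with NaCl and MgCl2.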
In general terms: Counterscreens check selectivity or assay interference.

Assay [4] concerns the target Endonuclease 4 (Escherichia coli (strain K12)) (UniProt P0A6C1). Kind of assay: Counterscreen for APE1 Inhibitors: qHTS Validation Assay for Inhibitors of Endonuclease IV (AID 1708). Further: on the % scale 0 is the no-effect control and ±100 the full control effect. To be noted: E. coli endonuclease IV, DNA cleavage fluorescence; series mostly up to 57.1 µM. The gist of the method: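 Incision of a double-stranded 50 nM TAMRA/BHQ-2 abasic substrate was followed kinetically (525/598 nm, reads every 60 s) after 15 min enzyme–compound preincubation with 2 nM EndoIV in pH 7.5 Tris buffer with MgCl2, DTT and Tween-20; concentration-response format.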

Assay [5] can be described thus: qHTS for differential inhibitors of proliferation of Plasmodium falciparum line 7G8 (AID 1815).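 Further: parasite growth measured after three days of incubation.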 Further: potency means the concentration at half of the fitted maximal effect.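 On activity change, negative = inhibition: plate controls were vehicle wells for no effect and reference inhibitor wells for full effect.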 Conditions: Plasmodium falciparum 7G8 proliferation inhibition; series mostly up to 28.7 µM.
A short description of assay [6]: qHTS for differential inhibitors of proliferation of Plasmodium falciparum line GB4 (AID 1816).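 Further: parasite growth measured after 72 h incubation.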 Further: potency means the concentration at half of the fitted maximal effect.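 On activity change, negative = inhibition: 0% = vehicle DMSO and -100% = reference inhibitor.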 To be noted: Potency: Plasmodium falciparum GB4 proliferation inhibition; series mostly up to 28.7 µM.
A short description of assay [7]: qHTS for differential inhibitors of proliferation of Plasmodium falciparum line 3D7 (AID 1876).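 Further: parasite growth measured after three days of culture; 0% = vehicle wells and -100% = reference inhibitor wells.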 To be noted: P. falciparum 3D7 proliferation inhibition; series mostly up to 28.7 µM.
The nature of assay [8]: qHTS for differential inhibitors of proliferation of Plasmodium falciparum line D10 (AID 1877).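 Further: parasites grown with compound for 72 h before DNA staining; plate controls were vehicle wells for no effect and reference inhibitor wells for full effect.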 To be noted: series mostly up to 28.7 µM.
Assay [9] can be described thus: qHTS for differential inhibitors of proliferation of Plasmodium falciparum line Dd2 (AID 1882).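 Further: plate controls were DMSO vehicle for no effect and 0.29 µM artemisinin for full effect; nearly all actives have a fitted effect of over 65% in size.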 To be noted: Potency: Plasmodium falciparum Dd2 proliferation inhibition; series mostly up to 28.7 µM. The method, boiled down: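 SYBR Green DNA fluorescence (ex 485, em 535 nm) after overnight lysis quantifies parasite growth; compound exposure lasted 72 h at 37 C on infected red cells at 2.5% hematocrit, 0.3% parasitemia (final). Artemisinin 0.29 uM and vehicle wells define normalization.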

Assay [10] in a line: qHTS for differential inhibitors of proliferation of Plasmodium falciparum line HB3 (AID 1886).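 Further: parasites grown with compound for 72 h before SYBR Green readout; plate controls were vehicle for no effect and reference inhibitor for full effect.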 Conditions: Potency: Plasmodium falciparum HB3 proliferation inhibition; series mostly up to 28.7 µM.
Assay [11] addresses Ferritin light chain (Equus caballus) (UniProt P02791). Kind of assay: qHTS Validation Assay for Identification of Novel General Anesthetics (AID 2323). Further: on the % scale 0 is the no-effect control and ±100 the full control effect. To be noted: horse apoferritin, anesthetic-site fluorescent probe displacement; series mostly up to 76.9 µM. The method, boiled down:
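Normalized fluorescence response, scaled between free 1-AMA and 1-AMA/apoferritin complex, fitted to a four-parameter Hill equation for concentration-effect values. Binding mix: 10 uM horse-spleen apoferritin, 50% saturated 1-AMA in PBS; read 380/535 nm after 10 min.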

For assay [12], the target named is ATP-dependent DNA helicase Q1 (Homo sapiens) (UniProt P46063). Kind of assay: qHTS Validation Assay for Inhibitors of RecQ-Like Dna Helicase 1 (RECQ1) (AID 2353).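 Further: plate controls were DMSO vehicle for no effect and enzyme-free control for full effect.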 Conditions: recombinant RECQ1 helicase DNA unwinding assay; series mostly up to 25.6 µM. The method, boiled down:
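RECQ1T1 50 nM; forked duplex (20 bp + 30-nt ss tails) 200 nM, ATP 2 mM final; pH 8.0, 2 mM MgCl2, 2.5 ug/ml poly(dI-dC); 15 min compound preincubation; discontinuous kinetic read over 2 h at RT.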

Assay [13] is described as follows: Cytometric Cell-Based qHTS for Inhibitors of the mTORC1 Signaling Pathway in MEF (Tsc2-/-, p53-/-) Cells (AID 2660).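 Further: Tsc2 and p53 null MEFs carrying empty vector with compound for 24 h; percent of cells above a phospho-rpS6 to PI ratio cutoff in each well; plate controls were DMSO for no effect and rapamycin for full effect.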 Conditions: mTORC1 pathway cytometry; series mostly up to 38.3 µM. The method, boiled down: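 Cells are plated, treated with compound for 24 hrs at 37 degree Celsius, then fixed, blocked and immunostained for phospho-rpS6 Ser235/236. Propidium iodide counterstain follows. Per-well % positive cells is derived from the PI-normalized phospho-S6 signal.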

Assay [14] is described as follows: High Content Imaging Cell-Based qHTS for Inhibitors of the mTORC1 Signaling Pathway in MEF (Tsc2-/-, p53-/-) Cells (AID 2666).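 Further: percent of cells scored positive for phospho-rpS6 Ser235/236 immunostaining by imaging.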 Conditions: at 38.3 µM (top of the series). The method, boiled down: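 Tsc2-/-, p53-/- MEFs (empty-vector stable) grown in DMEM + 10% FBS were exposed to compounds for 24 hrs at 37 degree Celsius, fixed, and stained with Alexa-488 anti-phospho-rpS6 Ser235/236 plus Hoechst. Imaging gave the percentage of positive cells per well.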

A short description of assay [15]: High Content Imaging Cell-Based qHTS for Inhibitors of the mTORC1 Signaling Pathway in MEF Cells (AID 2667).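 Further: Tsc2-/- p53-/- MEFs stably re-expressing wild-type Tsc2 exposed 24 h; plate controls were DMSO wells for no effect and rapamycin control wells for full effect.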 To be noted: series mostly up to 38.3 µM. The gist of the method: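 Tsc2-/-, p53-/- MEFs stably re-expressing WT Tsc2, grown in DMEM + 10% FBS, were treated with compounds for 24 hrs at 37 degree Celsius, fixed, and stained with Alexa-488 phospho-rpS6 Ser235/236 antibody plus Hoechst; results given as % positive cells.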

Assay [16] can be described thus: Cytometry Cell-Based qHTS for Inhibitors of the mTORC1 Signaling Pathway in MEF cells (AID 2668).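 Further: Tsc2-/- p53-/- mouse embryonic fibroblasts stably re-expressing wild-type Tsc2; percent cells positive for phospho-rpS6 Ser235/236 relative to propidium iodide stain; plate controls were DMSO wells for no effect and 7.5 nM rapamycin control wells for full effect.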 Conditions: mTORC1 pathway readout; series mostly up to 38.3 µM. The gist of the method:
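In MEFs grown in DMEM + 10% FBS, a 24 hrs compound exposure preceded imaging of phospho-rpS6 Ser235/236 by laser-scanning cytometry.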

A short description of assay [17]: Validation screen for inhibitors of Lassa infection (AID 463096; calls by dose curve; further: on the % scale 0 is the no-effect control and ±100 the full control effect). Conditions: Lassa virus infection, cell-based; series mostly up to 46.1 µM.
Assay [18] is described as follows: qHTS for differential inhibitors of proliferation of Plasmodium falciparum line W2 (AID 1883).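 Further: parasites grown with compound for 72 h before lysis and staining.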 Further: potency means the concentration at half of the fitted maximal effect.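 On activity change, negative = inhibition: 0% = vehicle wells and -100% = control inhibitor wells.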 Conditions: Potency: Plasmodium falciparum W2 proliferation inhibition; series mostly up to 28.7 µM.
Assay [19] concerns the target RecQ-like DNA helicase BLM (Homo sapiens) (UniProt P54132). Put plainly: qHTS Validation Assay for Inhibitors of Bloom's syndrome helicase (BLM) (AID 2364).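 Further: plate controls were DMSO vehicle for no effect and enzyme-free control for full effect.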 Conditions: BLM helicase DNA unwinding, fluorescence, in vitro; series mostly up to 57.1 µM. The gist of the method:
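Forked 20-bp duplex substrate (200 nM, TAMRA/BHQ-2) plus 2 mM ATP added after 15 min compound preincubation with 50 nM enzyme, pH 8.0, poly(dI-dC) 2.5 ug/ml. Strand separation followed by fluorescence (525/598 nm) over 2 h, normalized to enzyme-free and DMSO controls.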

[20] abbreviates: measured here: cell count channel max response.
Where [21] appears, read: measured here: lipid channel max response.

Values joined by “and” are separate entries in the source; they are usually repeats but may differ in a detail not shown here. Identical values can stand only once. Results filed as inconclusive are left out. Active and inactive are the calls of the source. Unless noted, the call rests on the fitted dose curve; in most records, active means well fitted curve in the direction sought with a large enough effect; inconclusive means small, poorly fitted or top-dose-only effect, or another doubt; inactive means no such curve, though single readings can be large; an effect the other way counts as inactive or inconclusive.

ATP-dependent DNA helicase Q1 (Homo sapiens), sequence (P46063 whole entry, looked up): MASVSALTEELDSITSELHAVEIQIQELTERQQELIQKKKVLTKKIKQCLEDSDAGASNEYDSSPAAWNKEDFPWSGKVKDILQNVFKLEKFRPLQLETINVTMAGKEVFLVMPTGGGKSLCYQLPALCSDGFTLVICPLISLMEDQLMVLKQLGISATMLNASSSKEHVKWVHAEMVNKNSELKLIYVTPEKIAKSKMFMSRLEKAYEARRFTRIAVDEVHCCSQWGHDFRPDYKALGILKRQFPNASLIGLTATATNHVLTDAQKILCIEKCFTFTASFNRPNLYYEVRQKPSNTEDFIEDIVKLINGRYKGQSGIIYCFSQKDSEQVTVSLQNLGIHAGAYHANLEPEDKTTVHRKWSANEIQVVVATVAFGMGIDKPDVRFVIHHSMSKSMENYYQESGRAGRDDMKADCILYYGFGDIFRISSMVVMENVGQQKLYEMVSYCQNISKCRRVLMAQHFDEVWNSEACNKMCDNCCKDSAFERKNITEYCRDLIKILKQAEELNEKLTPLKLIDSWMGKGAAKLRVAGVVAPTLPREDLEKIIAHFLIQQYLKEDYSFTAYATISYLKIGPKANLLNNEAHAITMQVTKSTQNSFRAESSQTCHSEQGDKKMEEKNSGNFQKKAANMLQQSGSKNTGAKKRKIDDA
Ferritin light chain (Equus caballus), sequence (P02791 2-175 limits assumed): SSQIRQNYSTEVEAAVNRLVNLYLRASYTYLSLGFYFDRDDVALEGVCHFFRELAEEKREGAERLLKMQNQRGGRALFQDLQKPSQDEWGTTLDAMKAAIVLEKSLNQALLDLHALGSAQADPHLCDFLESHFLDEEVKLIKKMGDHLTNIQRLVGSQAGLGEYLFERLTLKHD
RecQ-like DNA helicase BLM (Homo sapiens), sequence (P54132 whole entry, looked up): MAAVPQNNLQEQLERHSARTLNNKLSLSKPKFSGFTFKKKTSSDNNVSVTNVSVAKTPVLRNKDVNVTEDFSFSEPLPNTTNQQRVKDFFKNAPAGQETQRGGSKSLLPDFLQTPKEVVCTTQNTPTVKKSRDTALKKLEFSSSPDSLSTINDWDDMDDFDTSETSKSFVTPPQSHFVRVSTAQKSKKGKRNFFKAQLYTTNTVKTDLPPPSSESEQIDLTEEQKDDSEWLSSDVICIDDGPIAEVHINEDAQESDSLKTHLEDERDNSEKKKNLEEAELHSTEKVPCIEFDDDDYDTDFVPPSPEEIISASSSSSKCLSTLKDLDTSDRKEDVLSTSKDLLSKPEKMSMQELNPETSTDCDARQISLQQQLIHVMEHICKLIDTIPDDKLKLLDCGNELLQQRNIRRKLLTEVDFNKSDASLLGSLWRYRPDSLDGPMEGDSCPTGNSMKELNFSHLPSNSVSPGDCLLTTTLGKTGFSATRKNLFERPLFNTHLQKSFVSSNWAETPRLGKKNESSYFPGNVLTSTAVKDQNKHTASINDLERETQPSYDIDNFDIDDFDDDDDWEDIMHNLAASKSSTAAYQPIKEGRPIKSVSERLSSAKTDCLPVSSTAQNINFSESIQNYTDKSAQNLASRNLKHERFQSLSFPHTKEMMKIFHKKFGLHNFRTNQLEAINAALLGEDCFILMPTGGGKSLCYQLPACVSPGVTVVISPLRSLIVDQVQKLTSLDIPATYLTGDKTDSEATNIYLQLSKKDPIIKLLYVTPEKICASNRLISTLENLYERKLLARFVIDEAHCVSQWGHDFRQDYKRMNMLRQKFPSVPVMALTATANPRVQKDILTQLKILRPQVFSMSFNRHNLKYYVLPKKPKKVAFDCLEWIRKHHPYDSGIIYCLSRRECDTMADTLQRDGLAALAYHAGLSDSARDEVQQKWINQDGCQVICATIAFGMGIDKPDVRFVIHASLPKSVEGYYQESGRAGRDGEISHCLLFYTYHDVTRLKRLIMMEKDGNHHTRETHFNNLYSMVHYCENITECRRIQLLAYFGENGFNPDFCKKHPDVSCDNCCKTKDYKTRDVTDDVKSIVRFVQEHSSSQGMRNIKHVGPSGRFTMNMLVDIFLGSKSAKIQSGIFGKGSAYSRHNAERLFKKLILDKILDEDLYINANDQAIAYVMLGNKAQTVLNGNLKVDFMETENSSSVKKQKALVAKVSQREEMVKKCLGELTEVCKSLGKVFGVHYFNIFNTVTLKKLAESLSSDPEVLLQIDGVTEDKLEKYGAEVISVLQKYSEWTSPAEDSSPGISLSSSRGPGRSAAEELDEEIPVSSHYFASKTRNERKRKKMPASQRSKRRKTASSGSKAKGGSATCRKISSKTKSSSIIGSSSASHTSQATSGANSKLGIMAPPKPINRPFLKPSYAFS

As to `COC(=O)C1=CCCN(C)C1`, the activity change, negative = inhibition in assay [1] (at 25.7 µM (top of the series)) was 0.438% (inactive); in assay [1] (at 57.5 µM (top of the series)), 7.06% (inactive) and -4.88% (inactive). For the same compound, the max response was 20.3% and 3.22% and -69.9% in assay [1] (setting [20]); 21.3% and 16.2% and -73.3% in [1] (setting [21]). The compound was classed as inactive in assay [2], in assay [3], in [4], in assay [11], in assay [12] and in assay [13]. Also, the outcome in assay [14] and in [15] was inactive. In addition, the Potency result in assay [5], in assay [6], in assay [7], in assay [8], in [9] and in [10] was “inactive” throughout. In addition, the Potency result in [16] and in assay [17] was “inactive” in each case.

Regarding `c1ccc2nc(N3CCNCC3)ccc2c1`, the activity change, negative = inhibition was -1.91% (inactive) in [1] (at 25.7 µM (top of the series)); 4.37% (inactive) and 6.17% (inactive) in assay [1] (at 57.5 µM (top of the series)). Also, the max response is -6.47% and 8.94% and 1.83% in assay [1] (setting [20]); -9.05% and 14.3% and 11.9% in assay [1] (setting [21]). The outcome in assay [2], in assay [3], in [11], in assay [12] and in [19] was inactive. Besides, the results for the Potency in [5], in assay [6] and in assay [18] were 7.94 µM (active), 11.2 µM (active) and 7.08 µM (active), respectively. Besides, the Potency entry in [8], in assay [10] and in assay [17] was “inactive” throughout.

Take `NC(=O)CN1CCCC1=O`: the figures for the activity change, negative = inhibition in assay [1] (at 25.7 µM (top of the series)) and in [1] (at 57.5 µM (top of the series)) were -1.06% (inactive) and 8.11% (inactive), respectively. Besides, the max response in assay [1] (setting [20]) is -2.61% and 10.4%; in [1] (setting [21]) it was -4.04% and 22.9%. Further, the compound was classed as inactive in assay [2], in assay [3], in assay [4], in assay [11], in assay [12] and in assay [13]. The result in assay [14] and in assay [15] was inactive. The Potency result in assay [5], in assay [6], in assay [7], in [8], in assay [9] and in assay [18] was “inactive” each time. Also, the Potency entry in [10], in [16] and in assay [17] was “inactive” throughout.
